Source: PubChem (National Center for Advancing Translational Sciences (NCATS))
D1 PAM = potentiators of human D1 dopamine receptor. P21728. HEK293 TREx D1 cells, calcium flux, dopamine EC20 potentiation. potentiation, % at 10 µM. 360,000 compounds, 0.036% hits; in the data active = potentiation above about 30%; also: 0% is about no effect
D1 ag = agonists of human D1 dopamine receptor | 360,000 compounds, 1% hits | activation, % at 2 µM | P21728 | AID 504660 | HEK293 T-REx D1 cells, calcium flux, agonist mode; in the data active = activation above about 30%; also: 0% is about no effect
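Agonism was scored from calcium flux recorded over 180 s (1 read/s) after pintool compound addition, following a 10-cycle baseline. Cells were inducible force-coupled HEK293 TREx D1, plated overnight at 30 C and loaded with no-wash calcium dye.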
D1 antag = blocks dopamine activation of the human D1 receptor | AID 504652 | activity change, negative = inhibition, % at 10 µM | 360,000 compounds, 3.2% hits | HEK293 TREx D1 cells, calcium flux, dopamine EC80; stronger effect = lower value | P21728; in the data active = activity change below about -30%; also: % is scaled to controls: 0 for no effect and ±100 for the full control effect
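Compound effects on dopamine-evoked calcium signalling were measured in tetracycline-induced HEK293 Trex D1 cells. Dopamine at EC80 followed a 180 s compound pre-read, and fluorescence was tracked kinetically for 180 s more.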
D3 antag = antagonists of human D3 dopamine receptor. D3R cells, DiscoveRx beta-arrestin luminescence, antagonist mode; stronger effect = lower value. P35462. max response, negative = inhibition, %. AID 652054. 360,000 compounds, 2.5% hits; in the data active = max response below about -50%; inconclusive = no clear call, values can overlap the other calls; also: % is scaled to controls: 0 for no effect and ±100 for the full control effect
Target sequence (P35462 whole entry, looked up): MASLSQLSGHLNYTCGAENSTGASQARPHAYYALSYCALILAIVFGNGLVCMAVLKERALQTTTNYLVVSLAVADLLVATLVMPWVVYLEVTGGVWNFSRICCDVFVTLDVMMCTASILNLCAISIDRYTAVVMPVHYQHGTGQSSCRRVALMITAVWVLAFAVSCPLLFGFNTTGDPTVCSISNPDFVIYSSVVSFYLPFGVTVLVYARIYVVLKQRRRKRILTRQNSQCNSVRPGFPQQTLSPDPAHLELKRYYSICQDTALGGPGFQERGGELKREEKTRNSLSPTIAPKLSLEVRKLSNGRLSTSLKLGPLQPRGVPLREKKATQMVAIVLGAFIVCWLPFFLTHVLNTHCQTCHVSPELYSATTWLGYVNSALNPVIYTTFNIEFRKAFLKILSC
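Cells expressing the human receptor were seeded at 1500 cells/well, incubated overnight at 37 degrees C in 5% CO2, then exposed to library compounds with dopamine controls for 90 minutes at 37 degrees C before luminescent detection.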
DRD3 agonist = activates the human D3 dopamine receptor. P35462. D3R DiscoveRx beta-arrestin cells, luminescence, 90 min. 410,000 compounds, 0.58% hits. AID 652048. max activation, %; in the data active = max activation above about 30%; also: 0% is about no effect
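Agonist-mode cell screen: cells plated at 1500/well and incubated overnight at 37 °C, then exposed to library compounds for 90 min at 37 °C. Detection reagent was added for 30–60 min at room temperature, and luminescence was read.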
* hit, by the source's call; ? = inconclusive; . = no result given. Hits are enriched below; roughly 6.1% of the tested compounds scored in any of these assays.

SMILES	D1 PAM	D1 ag	D1 antag	D3 antag	DRD3 agonist
CCCc1[nH][nH]c(=O)c1C(c1ccccc1)C(C#N)C#N (stereo unspecified)	-6.2	1.6	-8.6	-54.7*	0.8
Cc1ccc2oc(C(=O)N(Cc3cccc(F)c3)C3CCS(=O)(=O)C3)c(C)c2c1 (stereo unspecified)	2.1	6.5	-18.1	.	-3.5
CCOC(=O)C1(CCOC)CCN(C/C=C/c2ccccc2OC)CC1	.	.	.	-71.2*	-15.0
Cc1ccc([N+](=O)[O-])cc1NC(=O)CN(c1ccccc1)S(=O)(=O)N(C)C	-3.1	-0.6	-10.2	.	-5.3
CCc1ccccc1NC(=O)c1ccc2c(c1)CCCN2S(C)(=O)=O	0.2	-0.9	7.2	.	-5.0
O=C(NNC(=O)c1cccc(Br)c1)Nc1ccc(Cl)cc1	-5.8	0.6	-37.2*	-66.7*	-15.7
CSc1nnc(C)c(/C=C/Nc2ccc(C)cc2)n1	-2.4	45.5*	-5.3	?	-8.5
Cc1ccc(-c2nc3sc(CCNC(=O)c4ccco4)c(C)n3n2)cc1	-2.2	-0.3	.	.	40.3*
COc1ccc(Cl)cc1NS(=O)(=O)c1ccc2c(c1)NC(=O)CC(=O)N2	-1.1	1.0	-2.9	.	3.3
Cc1[nH]c2ccccc2c1/C=N/NC(=O)c1cc(-c2cccs2)[nH]n1	-13.4	-0.5	-31.3*	6.5	-5.1
CCc1ccc2[nH]c(=O)c(C(c3nnnn3Cc3ccc(OC)cc3)N3CCOCC3)cc2c1 (stereo unspecified)	3.9	0.2	-43.9*	-14.0	-1.3
O=C(NCc1ccco1)C1CCN(C(=O)c2ccc(Cl)cc2)CC1	-0.6	1.2	-5.9	-15.2	-3.3
COc1ccccc1NC(=O)C1CCN(S(=O)(=O)c2ccc3c(c2)NC(=O)C(C)S3)CC1 (stereo unspecified)	-0.6	13.4	-30.5*	2.9	-7.9
COc1ccc(S(=O)(=O)NCc2ccc(C(=O)NCCN(C)Cc3ccccc3)cc2)cc1	.	.	.	-61.8*	-17.6
CC(/C=N/NC(=O)c1cc(C(C)(C)C)[nH]n1)=C\c1ccccc1	1.6	0.2	8.3	-54.1*	-3.4
Cc1ccc(-c2nnn(CC(=O)N(c3ccccc3F)C(CC(C)C)C(=O)NCC3CCCO3)n2)cc1 (stereo unspecified)	-0.1	0.5	-37.8*	43.8	1.8
CCOC(=O)N1CCc2c(sc3c2c(=O)n(-c2ccc(Cl)cc2)c(=O)n3CC(=O)c2ccc(F)cc2)C1	-3.6	22.2	-31.3*	.	7.4
COCCn1c(=O)[nH]c2cc(C(=O)NCCCN3CCN(c4ccc(F)cc4)CC3)ccc2c1=O	-2.9	1.6	-39.3*	?	-8.0
COc1ccc(CCNC(=O)CCCn2c(=O)c3ccccc3n(Cc3c(C)cc(C)cc3C)c2=O)cc1OC	1.6	0.4	-4.7	.	3.0
CCCN(CCC)C(=O)CN1C(=O)CSc2ccc(S(=O)(=O)N3CCC(C)CC3)cc21	-5.2	3.1	-90.7*	.	10.9
Cc1cc(-c2nn(-c3ccccc3F)cc2CN2CCC(C(N)=O)CC2)c(C)s1	-7.5	1.5	16.9	?	-18.9
Cc1nc(SCC(=O)N2CCCc3ccccc32)c2oc3ccccc3c2n1	-10.2	-0.9	1.8	15.4	34.2*
CCOc1ccccc1C(=O)N1CC(=O)Nc2ccc(Cl)cc2C1c1ccccc1 (stereo unspecified)	-0.9	1.3	11.9	.	-3.9
COc1cc2c(cc1OC)C(=Cc1ccc(N(C)C)cc1)C=C2	.	.	.	14.3	33.3*
CC(C)c1ccc(OCC(O)CNC(C)c2ccccc2)cc1 (stereo unspecified)	11.4	15.2	2.0	13.8	-2.7
SMILES	D1 PAM	D1 ag	D1 antag	D3 antag	DRD3 agonist
Cc1ccc2c(c1)N(C(=O)N1CCC(C(=O)NCc3cccc(Br)c3)CC1)CCO2	-1.4	0.1	-9.7	.	1.2
CCCN(CC(=O)Nc1ccc(Cl)cc1Cl)C(=O)CC(NC(C)=O)c1ccccc1 (stereo unspecified)	-6.0	-0.5	-20.9	?	-39.6
O=C(CN1C(=O)S/C(=C\C=C\c2ccccc2)C1=O)N1CCOCC1	8.1	0.4	-39.9*	10.5	-2.4
CCOC(=O)c1ccc(N=c2sc(C(=O)OC)cc(=O)n2Cc2ccco2)cc1	-3.5	4.2	-12.2	?	-11.0
O=C(NCCc1ccc(Cl)cc1)C1CCN(Cc2cc3ccccc3n2Cc2ccccc2)CC1	1.8	8.4	16.1	.	-18.2
Nc1sc(-c2ccccc2)n[n+]1Cc1cccc2cccnc12	-7.7	15.7	-42.9*	1.4	3.2
Cn1c(/C(C#N)=C/c2ccc(C(F)(F)F)cc2)nc2ccccc21	3.5	-0.4	5.3	.	8.5
NC[C@@H]1CC[C@@H](N)[C@@H](O[C@H]2[C@H](O)[C@@H](O[C@H]3O[C@H](CO)[C@@H](O)[C@H](N)[C@H]3O)[C@H](N)C[C@@H]2N)O1	.	.	.	.	-7.7
O=S(=O)(N/N=C1/CC(c2ccccc2)Oc2ccccc21)c1ccc(Br)cc1 (stereo unspecified)	-1.1	1.6	-4.3	22.2	0.4
OC[C@H]1O[C@@H](O[C@@H]2[C@@H](CO)O[C@](O)(CO)[C@H]2O)[C@H](O)[C@@H](O)[C@H]1O	.	.	.	.	-0.4
Nc1ncnc2c1ncn2[C@@H]1O[C@H](COP(=O)(O)OP(=O)(O)OP(=O)(O)O)[C@@H](O)[C@H]1O	17.9	290.9*	42.2	-7.9	7.6
CNC(=S)N(CCc1c(C)[nH]c2ccc(F)cc12)Cc1ccco1	-4.0	3.6	-28.7	-7.2	-4.3
CCOc1ccc2oc(=O)cc(CN3CCN(Cc4ccccc4)CC3)c2c1	-8.8	2.5	-9.4	0.6	-19.9
Cc1cc(Cl)ccc1Oc1ncnc2oc(-c3ccccc3)cc12	-0.2	2.9	1.9	-2.0	-7.1
COc1ccccc1C(c1nnnn1Cc1ccccc1)N1CCN(C2CCCC2)CC1 (stereo unspecified)	2.6	3.7	14.8	-58.5*	-7.0
COc1cc2c(cc1OC)CN(C(=S)Nc1ccc(Cl)cc1)CC2	-6.0	7.0	-35.3*	18.5	7.2
O=C(O)CCc1nc2ccccc2n(CCc2ccccc2)c1=O	-0.7	1.0	-14.2	30.0	2.0
Cc1cc(-c2ccc(C)c(S(=O)(=O)Nc3ccccc3C(F)(F)F)c2)on1	-6.3	12.5	-36.2*	.	11.7
Cn1cc(CNCC2CCCO2)c(-c2ccc(Oc3ccccc3)cc2)n1 (stereo unspecified)	-3.0	46.3*	-22.5	-10.9	-10.5
Cc1cc(C)n(CC(=O)c2cccc([N+](=O)[O-])c2)n1	7.8	0.5	9.7	-57.5*	-11.7
COc1ccc2cc(C(C)C(=O)OC(C)C)ccc2c1 (stereo unspecified)	0.4	1.3	-37.5*	-19.7	-3.4
Cc1sc2ccccc2c1CNC[C@H]1O[C@@H](n2cnc(C(N)=O)n2)[C@H](O)[C@@H]1O	.	.	.	17.6	47.9*
O=C(Nc1ccc(Oc2cccnc2)cc1)C1CCCCN1Cc1ccc(CO)o1 (stereo unspecified)	0.8	2.2	0.6	-2.4	-10.5
